Experimental data: ChEMBL document CHEMBL3988442, “University of Dundee, Small-Polar-MMV Screening Library” (2021)
For some of these results: Entries with a potency or affinity are not part of this list.

Assays:
Set-up in all cases: scale not given: direction of the effect not stated beside the values
[1] = biological target: Protein translocase subunit SecA (Escherichia coli (strain K12)) (UniProt P10408); assay: Assay to Identify E. coli SecA ATPase Inhibitors; assay type: functional; conditions: 30 µM
Chain of Protein translocase subunit SecA (Escherichia coli (strain K12)) (P10408 whole entry): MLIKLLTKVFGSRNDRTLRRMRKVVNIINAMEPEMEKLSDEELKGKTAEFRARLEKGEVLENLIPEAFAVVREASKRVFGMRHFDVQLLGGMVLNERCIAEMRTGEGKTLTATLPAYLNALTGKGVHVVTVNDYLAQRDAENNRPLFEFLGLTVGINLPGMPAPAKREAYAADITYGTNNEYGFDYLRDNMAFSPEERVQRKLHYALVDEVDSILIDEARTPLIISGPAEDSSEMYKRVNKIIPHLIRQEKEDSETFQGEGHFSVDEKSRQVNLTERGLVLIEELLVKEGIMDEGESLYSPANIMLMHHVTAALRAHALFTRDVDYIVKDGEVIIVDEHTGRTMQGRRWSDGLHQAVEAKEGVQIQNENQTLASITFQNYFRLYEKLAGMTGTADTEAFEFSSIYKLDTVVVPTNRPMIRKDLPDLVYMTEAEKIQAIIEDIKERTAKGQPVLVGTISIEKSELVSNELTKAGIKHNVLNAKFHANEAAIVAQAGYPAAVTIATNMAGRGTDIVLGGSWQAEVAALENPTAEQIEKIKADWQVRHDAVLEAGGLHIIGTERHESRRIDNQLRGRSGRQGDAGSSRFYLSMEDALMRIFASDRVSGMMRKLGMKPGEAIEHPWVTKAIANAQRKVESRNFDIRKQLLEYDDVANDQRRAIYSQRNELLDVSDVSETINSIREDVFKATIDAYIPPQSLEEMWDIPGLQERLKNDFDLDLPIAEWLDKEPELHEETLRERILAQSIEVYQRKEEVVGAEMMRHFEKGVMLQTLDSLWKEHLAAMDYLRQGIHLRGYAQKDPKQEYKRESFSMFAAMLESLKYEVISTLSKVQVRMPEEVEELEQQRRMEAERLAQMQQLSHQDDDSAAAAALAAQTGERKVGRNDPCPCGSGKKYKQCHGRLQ

[2] = biological target: T1, Ubiquitin-activating enzyme e1, putative (Leishmania donovani (strain BPK282A1)) (UniProt E9BSI1); assay: Leishmania donovani Ubiquitin Activating Enzyme (LdE1); assay type: functional; conditions: 30 µM
T1 sequence (whole entry): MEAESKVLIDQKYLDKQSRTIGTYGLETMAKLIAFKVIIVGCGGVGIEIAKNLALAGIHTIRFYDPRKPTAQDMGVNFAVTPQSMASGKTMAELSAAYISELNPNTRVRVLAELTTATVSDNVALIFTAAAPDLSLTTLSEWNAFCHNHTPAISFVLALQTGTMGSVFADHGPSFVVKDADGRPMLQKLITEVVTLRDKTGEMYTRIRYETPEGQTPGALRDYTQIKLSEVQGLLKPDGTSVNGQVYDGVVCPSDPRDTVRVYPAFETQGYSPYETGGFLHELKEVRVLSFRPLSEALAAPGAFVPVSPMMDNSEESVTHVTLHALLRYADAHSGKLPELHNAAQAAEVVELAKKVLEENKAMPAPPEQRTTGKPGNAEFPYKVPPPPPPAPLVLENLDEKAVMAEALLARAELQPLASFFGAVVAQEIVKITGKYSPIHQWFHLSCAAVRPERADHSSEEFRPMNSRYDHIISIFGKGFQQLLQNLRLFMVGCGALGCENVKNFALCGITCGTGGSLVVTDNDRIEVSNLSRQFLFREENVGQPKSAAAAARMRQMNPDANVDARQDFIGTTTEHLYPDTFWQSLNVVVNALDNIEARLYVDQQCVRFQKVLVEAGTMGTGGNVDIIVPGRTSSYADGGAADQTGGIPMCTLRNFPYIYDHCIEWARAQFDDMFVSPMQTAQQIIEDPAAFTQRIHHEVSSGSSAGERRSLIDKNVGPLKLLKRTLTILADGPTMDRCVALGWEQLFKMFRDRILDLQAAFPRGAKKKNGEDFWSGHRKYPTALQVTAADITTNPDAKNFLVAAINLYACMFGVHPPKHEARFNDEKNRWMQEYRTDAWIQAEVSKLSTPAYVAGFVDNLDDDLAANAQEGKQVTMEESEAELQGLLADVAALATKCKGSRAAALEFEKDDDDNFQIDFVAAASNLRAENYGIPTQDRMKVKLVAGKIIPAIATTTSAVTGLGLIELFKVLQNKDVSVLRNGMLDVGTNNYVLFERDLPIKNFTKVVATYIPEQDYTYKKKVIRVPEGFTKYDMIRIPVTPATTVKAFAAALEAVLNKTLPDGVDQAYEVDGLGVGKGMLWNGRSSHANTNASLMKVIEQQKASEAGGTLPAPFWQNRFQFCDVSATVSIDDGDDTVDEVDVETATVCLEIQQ

[3] = biological target: AMP-activated protein kinase, AMPK (Homo sapiens) (UniProt P54646+O43741+P54619+Q9UGJ0+Q9Y478+Q13131+Q9UGI9); assay: AMP-dependent Kinase enzyme assay. An in vitro enzyme assay that detects ADP turnover that is directly proportional to AMPK activity. This uses naive AMPK that is activated during the assay with MK-8722; assay type: functional; conditions: 30 µM
[4] = biological target: Sialic acid-binding Ig-like lectin 9 (Homo sapiens) (UniProt Q9Y336); assay: Hs-Siglec9 ALPHAscreen SOP 20170721; conditions: 10 µM
Chain of Sialic acid-binding Ig-like lectin 9 (Homo sapiens) (Q9Y336 whole entry): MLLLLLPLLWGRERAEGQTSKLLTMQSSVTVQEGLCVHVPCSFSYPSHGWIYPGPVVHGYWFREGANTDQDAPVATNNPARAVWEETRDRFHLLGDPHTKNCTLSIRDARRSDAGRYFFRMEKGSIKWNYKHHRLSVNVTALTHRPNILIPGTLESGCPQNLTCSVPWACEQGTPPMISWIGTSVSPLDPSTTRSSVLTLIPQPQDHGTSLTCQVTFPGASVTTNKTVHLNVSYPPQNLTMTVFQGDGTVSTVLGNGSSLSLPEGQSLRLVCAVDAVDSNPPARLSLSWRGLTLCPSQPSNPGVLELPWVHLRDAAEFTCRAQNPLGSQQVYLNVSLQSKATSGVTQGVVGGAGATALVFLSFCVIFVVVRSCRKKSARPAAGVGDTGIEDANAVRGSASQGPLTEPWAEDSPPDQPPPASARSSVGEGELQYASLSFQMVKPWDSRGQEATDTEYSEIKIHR

Trypanosoma cruzi = assay: Trypanosoma cruzi phosphomannomutase and mannose-1-phosphate guanylyltransferase assay; assay type: functional; conditions: 10 µM
[5] = biological target: T2, Arginase-2, mitochondrial (Homo sapiens) (UniProt P78540); assay: in vitro enzyme assay to detect the production of urea directly proportional to the activity of Arginase II; assay type: functional; conditions: 33.3 µM; note: in the data most compounds retested in dose-response had high values
T2 sequence (whole entry): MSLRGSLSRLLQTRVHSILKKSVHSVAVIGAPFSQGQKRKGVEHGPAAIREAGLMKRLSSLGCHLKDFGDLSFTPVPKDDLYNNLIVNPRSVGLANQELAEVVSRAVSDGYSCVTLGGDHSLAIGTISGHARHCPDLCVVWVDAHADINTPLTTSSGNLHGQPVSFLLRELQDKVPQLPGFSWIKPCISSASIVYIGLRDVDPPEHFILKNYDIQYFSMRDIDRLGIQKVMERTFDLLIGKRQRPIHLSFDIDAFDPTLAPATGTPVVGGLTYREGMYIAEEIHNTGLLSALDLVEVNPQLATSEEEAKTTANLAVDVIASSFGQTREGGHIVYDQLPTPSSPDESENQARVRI

[6] = biological target: T3, Proteasome subunit beta (Trypanosoma cruzi) (UniProt O96673); assay: Trypanosoma cruzi proteasome chymotrypsin-like activity (TcProtChymo) assay.; note: in the data most compounds retested in dose-response had high values; assay type: functional; conditions: 9.37 µM
T3 sequence (whole entry): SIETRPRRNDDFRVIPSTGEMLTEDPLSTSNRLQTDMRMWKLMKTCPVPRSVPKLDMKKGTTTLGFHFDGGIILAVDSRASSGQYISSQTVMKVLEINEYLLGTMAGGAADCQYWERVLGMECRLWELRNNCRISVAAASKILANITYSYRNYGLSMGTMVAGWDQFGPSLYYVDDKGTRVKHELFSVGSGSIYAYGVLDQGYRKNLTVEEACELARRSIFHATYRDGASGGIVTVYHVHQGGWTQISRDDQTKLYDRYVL

Homo sapiens = species on record: Homo sapiens; assay: To identify inhibition of the IFN signalling (Jak-Stat) pathway via expression of an eGFP reporter gene under the control of an IFN-stimulated response element (ISRE) containing MxA promoter.; assay type: functional; conditions: 30 µM
[7] = biological target: T4, Tyrosyl-tRNA synthetase, putative (Trypanosoma cruzi (strain CL Brener)) (UniProt Q4DSP6); assay: Trypanosoma cruzi tyrosyl tRNA synthetase (TcYRS) _High Tyrosine SOP; assay type: functional; conditions: 30 µM; note: in the data most compounds retested in dose-response had high values
T4 sequence (whole entry): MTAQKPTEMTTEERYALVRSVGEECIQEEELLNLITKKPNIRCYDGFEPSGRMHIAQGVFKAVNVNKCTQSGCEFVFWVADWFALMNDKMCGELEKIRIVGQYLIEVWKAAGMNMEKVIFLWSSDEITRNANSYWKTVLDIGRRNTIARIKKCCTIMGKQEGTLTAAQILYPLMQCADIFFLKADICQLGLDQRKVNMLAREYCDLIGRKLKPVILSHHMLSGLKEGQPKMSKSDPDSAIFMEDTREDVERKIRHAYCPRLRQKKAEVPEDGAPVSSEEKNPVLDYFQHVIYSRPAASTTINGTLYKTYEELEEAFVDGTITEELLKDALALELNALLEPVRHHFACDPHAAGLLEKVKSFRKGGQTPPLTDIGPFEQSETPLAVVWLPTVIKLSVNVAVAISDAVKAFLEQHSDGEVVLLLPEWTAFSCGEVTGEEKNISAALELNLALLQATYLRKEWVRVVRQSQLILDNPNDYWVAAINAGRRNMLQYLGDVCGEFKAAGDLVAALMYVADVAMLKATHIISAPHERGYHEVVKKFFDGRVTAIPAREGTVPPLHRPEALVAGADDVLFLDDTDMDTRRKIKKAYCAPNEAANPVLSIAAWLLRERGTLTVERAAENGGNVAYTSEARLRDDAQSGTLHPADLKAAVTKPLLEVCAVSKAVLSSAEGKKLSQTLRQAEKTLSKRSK

[8] = biological target: T4, Tyrosyl-tRNA synthetase, putative (Trypanosoma cruzi (strain CL Brener)); assay: Trypanosoma cruzi tyrosyl tRNA synthetase (TcYRS) SOP; assay type: functional; conditions: 30 µM
[9] = biological target: Chromo domain-containing protein 1 (Saccharomyces cerevisiae (strain ATCC 204508 / S288c) (Baker's yeast)) (UniProt P32657); assay: ScCHD-1 Enzyme Inhibition Assay; assay type: functional; conditions: 30 µM; note: in the data most compounds retested in dose-response had high values
Chain of Chromo domain-containing protein 1 (Saccharomyces cerevisiae (strain ATCC 204508 / S288c) (Baker's yeast)) (P32657 whole entry, the tested form may be a part): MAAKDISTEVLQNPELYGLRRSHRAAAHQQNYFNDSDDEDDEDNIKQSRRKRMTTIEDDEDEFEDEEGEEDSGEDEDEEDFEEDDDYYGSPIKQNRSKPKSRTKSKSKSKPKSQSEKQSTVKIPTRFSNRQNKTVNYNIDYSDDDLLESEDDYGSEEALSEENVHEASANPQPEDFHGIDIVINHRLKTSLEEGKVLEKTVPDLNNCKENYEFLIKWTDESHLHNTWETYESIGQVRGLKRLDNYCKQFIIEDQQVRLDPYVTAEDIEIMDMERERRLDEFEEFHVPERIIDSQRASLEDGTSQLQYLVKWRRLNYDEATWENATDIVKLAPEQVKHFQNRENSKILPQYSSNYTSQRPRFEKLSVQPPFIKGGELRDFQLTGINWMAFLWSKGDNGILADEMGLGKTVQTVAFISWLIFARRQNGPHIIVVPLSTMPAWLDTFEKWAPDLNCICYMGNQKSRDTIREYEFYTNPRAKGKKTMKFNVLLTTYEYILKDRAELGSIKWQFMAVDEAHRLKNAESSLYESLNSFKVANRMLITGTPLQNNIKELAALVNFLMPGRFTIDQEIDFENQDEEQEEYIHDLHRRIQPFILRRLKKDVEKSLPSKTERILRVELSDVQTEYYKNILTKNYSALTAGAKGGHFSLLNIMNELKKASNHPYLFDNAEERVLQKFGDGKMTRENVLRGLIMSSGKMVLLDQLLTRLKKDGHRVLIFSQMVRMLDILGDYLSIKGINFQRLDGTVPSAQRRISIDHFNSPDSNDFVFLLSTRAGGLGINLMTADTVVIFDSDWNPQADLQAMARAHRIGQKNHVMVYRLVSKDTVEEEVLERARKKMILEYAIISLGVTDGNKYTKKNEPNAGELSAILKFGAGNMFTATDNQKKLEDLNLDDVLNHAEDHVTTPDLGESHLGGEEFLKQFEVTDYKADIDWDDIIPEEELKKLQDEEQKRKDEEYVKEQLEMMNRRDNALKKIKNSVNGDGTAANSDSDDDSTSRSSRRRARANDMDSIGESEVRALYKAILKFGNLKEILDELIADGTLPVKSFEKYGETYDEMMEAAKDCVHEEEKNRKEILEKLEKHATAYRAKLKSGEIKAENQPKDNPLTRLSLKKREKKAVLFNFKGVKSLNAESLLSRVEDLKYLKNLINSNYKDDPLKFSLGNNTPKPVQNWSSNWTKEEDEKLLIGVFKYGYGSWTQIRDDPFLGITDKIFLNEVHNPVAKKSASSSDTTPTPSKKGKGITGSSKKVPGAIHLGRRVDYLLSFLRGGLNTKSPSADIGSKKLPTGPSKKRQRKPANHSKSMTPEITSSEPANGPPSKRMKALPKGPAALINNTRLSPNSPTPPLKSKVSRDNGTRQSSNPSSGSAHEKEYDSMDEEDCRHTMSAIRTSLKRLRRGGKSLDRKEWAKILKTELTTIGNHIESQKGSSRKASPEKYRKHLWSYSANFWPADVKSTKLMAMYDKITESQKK

SMILES | Percent Effect [1] | Percent Effect [2] | Percent Effect [3] | Percent Effect [4] | Percent Effect (Trypanosoma cruzi) | Percent Effect [5] | Percent Effect [6] | Percent Effect (Homo sapiens) | Percent Effect [7] | Percent Effect [8] | Percent Effect [9]
CC(C)CCOCCNC(=O)Nc1cc(C(F)(F)F)c[nH]c1=O | -7.54% | 8.11% | 3.62% | 2.66% | -0.464% | -0.924% | 1.62% | 6.69% | 6.93% | 13.4% | 7.34%
O=C(CC1CCCO1)NCc1ccccc1Cn1cncn1 (stereo unspecified) | -2.25% | 15.8% | -5.58% | -5.97% | -7.75% | 4.32% | 9.39% | 3.32% | 4.43% | 23.5% | -2.47%
COc1ccccc1C(=O)NC(C)CC(=O)O (stereo unspecified) | -6.61% | 11.4% | 1.36% | -1.14% | 1.74% | 1.07% | 2.92% | 12.6% | 5.21% | 15.2% | -12.9%
O=C(Nc1ccccn1)N(CCO)Cc1ccsc1 | -2.18% | 10.5% | 4.91% | 14.4% | 0.564% | 0% | 11.2% | 9.82% | 8.33% | 17.1% | -3.38%
O=C(NCCc1nnc2n1CCC2)NCC1(c2cccc(F)c2)CC1 | -7.67% | -5.26% | 5.7% | -1.62% | 2.43% | 0% | -1.44% | -9.73% | 2.13% | 5.2% | 1.42%
CC(C)(C)n1cc(C(=O)N2CCN(Cc3ccccc3F)CC2)cn1 | -2.41% | 13.2% | -1.01% | 8.67% | 4.89% | 0.383% | 22.4% | 10.5% | 6.37% | 21.9% | -11.6%
Cc1cc(C(=O)N2Cc3ccccc3OC3(CCOCC3)C2)nc(N)n1 | -5.65% | 17.6% | 1.22% | -2.77% | 0% | -4.87% | 22.9% | 0.0795% | 2.15% | 14.3% | -24%
Cc1ccc(C(=O)N2CC[C@@H]3[C@H]2CCC(=O)N3c2ccccc2)o1 | -2.77% | 2.67% | 14% | -0.294% | 0.591% | 0.233% | -2.03% | 12.1% | 7.45% | 11.5% | 1.89%
CCN(CC)C(=O)CCNC(=O)N1CCC(c2ccccc2)C1 (stereo unspecified) | -1.34% | 0% | -3.55% | 1.13% | 0.772% | -4.29% | 0.172% | 15.7% | 0.529% | 4.88% | 0.238%
Cc1cc(C)n(C2CCCN(C(=O)c3cccc4[nH]ncc34)C2)n1 (stereo unspecified) | -5.51% | -13.5% | 6.86% | -7.42% | -4.49% | -1.67% | 7.69% | -0.356% | 6.93% | 3.66% | 2.88%
Cc1cc(CNC(=O)NC(C)c2ccncc2)no1 (stereo unspecified) | -0.908% | 7.79% | 2.08% | 2.87% | -8.36% | -1.38% | 12.7% | 11.9% | 2.15% | 6.17% | -1.85%
